Assay outcomes from PubChem BioAssay.
Sampled rows, rich in hits. Any-hit rate of the full collection: about 2.1%.
CASP6 VEID inh – caspase-6 (human) enzyme inhibition. inhibition, % at 12.5 µM. 350,000 compounds, 0.53% hits. purified caspase-6, Z-VEID-R110 cleavage fluorescence. AID 686996;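 active means mean inhibition across replicates at least about 35%, with every replicate also reaching that limit, limit read from the data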;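 further: 0% = median of neutral control wells and 100% = no fluorescence left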
Target sequence (P55212 24-179 limits assumed): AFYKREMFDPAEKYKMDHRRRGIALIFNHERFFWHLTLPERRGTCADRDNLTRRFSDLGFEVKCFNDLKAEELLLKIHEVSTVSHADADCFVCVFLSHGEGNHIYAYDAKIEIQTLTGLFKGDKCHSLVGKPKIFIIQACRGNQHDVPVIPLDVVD
Target sequence (P55212 194-293 limits assumed): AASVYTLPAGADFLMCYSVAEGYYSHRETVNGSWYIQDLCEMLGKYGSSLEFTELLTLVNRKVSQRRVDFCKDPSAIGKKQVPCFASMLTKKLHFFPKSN
ARNT TACC3 PPI – ARNT/TACC3 interaction disruption; Q9Y6A5; AlphaScreen His-ARNT PAS-B/GST-TACC3 binding, luminescence; TACC3 fragment carries E629A point mutation; inhibition, % at 9.99 µM; 390,000 compounds, 0.66% hits;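 active means mean inhibition of replicates at least 50% and at least half of replicates each reaching 50%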;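 further: 0% = complete ARNT plus TACC3 wells and 100% = ARNT alone without TACC3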
SIRT5 block – inhibitors of human sirtuin-5 desuccinylase | Purified SirT5, succinyl-peptide AMC, trypsin-coupled fluorescence | inhibition, % at 15 µM | Q9NXA8 | AID 652115 | 330,000 compounds, 1.1% hits; in the data active means inhibition above about 15%
Target sequence (Q9NXA8 whole entry, looked up): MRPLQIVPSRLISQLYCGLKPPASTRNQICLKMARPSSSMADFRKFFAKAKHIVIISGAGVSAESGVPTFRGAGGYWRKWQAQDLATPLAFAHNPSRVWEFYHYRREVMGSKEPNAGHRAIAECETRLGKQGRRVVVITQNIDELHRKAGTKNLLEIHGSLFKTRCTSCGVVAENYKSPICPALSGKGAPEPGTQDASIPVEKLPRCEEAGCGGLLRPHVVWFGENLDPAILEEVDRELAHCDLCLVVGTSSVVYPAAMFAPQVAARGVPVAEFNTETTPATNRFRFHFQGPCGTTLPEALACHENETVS
PfHsp90 yeast 2 – inhibits growth of yeast expressing Plasmodium falciparum Hsp90; S. cerevisiae expressing PfHsp90, BacTiter-Glo ATP, 48 h; yeast lacking PDR1 and PDR3 efflux regulators; inhibition, % at 9.4 µM; 310,000 compounds, 0.32% hits; AID 504621;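 active means every replicate shows inhibition above about 80%, whatever the replicate mean, limit read from the data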;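 further: 0% = DMSO neutral controls and 100% = 20 µM radicicol positive controls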
NSD2 inh – inhibitors of human histone methyltransferase NSD2 | O96028 | NSD2 peptide methylation, AlphaScreen, 120 min | inhibition, % at 12.5 µM | 310,000 compounds, 0.54% hits; in the data active means inhibition above about 50%
The depositor's hits bear a star; nt = not tested or not shown; + = active, no number.

SMILES	CASP6 VEID inh	ARNT TACC3 PPI	SIRT5 block	PfHsp90 yeast 2	NSD2 inh
O=C(N/N=C/c1cn(Cc2ccccc2)c2ccccc12)c1cc(O)cc(O)c1	53*	33	2	-9	5
C[C@H](O)C#Cc1cnc2c(c1)C(=O)N([C@H](C)CO)C[C@H](C)[C@@H](CN(C)C(=O)Cc1ccccn1)O2	0	-12	0	nt	nt
Cc1nnc(Nc2ccccn2)c2ccccc12	nt	33*	nt	-20	0
COC(=O)C[C@@H]1CC[C@H]2[C@H](COc3ccc(NS(=O)(=O)c4ccccc4F)cc3C(=O)N2C)O1	nt	3	nt	nt	nt
CN1c2ccc(C3=CCCCC3)cc2[C@H]2[C@H](CCN2C(=O)C2CC2)[C@@H]1CO	10	nt	20*	nt	nt
CC(C)CC(=O)Nc1ccc(-c2nc3ccccc3c(=O)o2)cc1	nt	8	nt	-1	0
CCOc1ccc(N2CC(C(=O)NCc3ccccc3)CC2=O)cc1 (centres undefined)	1	-5	-7	-18	0
c1ccc(-c2ccccn2)nc1	0	-3	-1	6	nt
O=C1CC(=Nc2ccc([N+](=O)[O-])cc2)NN1c1c(Cl)cc(Cl)cc1Cl	23	nt	17*	nt	9
CC(=O)n1c2ccccc2c2nc3ccccc3nc21	nt	-6	nt	22	nt
CCCC(=O)Nc1ccc2c(c1)C(=O)N(C)C[C@@H](OC)[C@H](C)CN(Cc1ccccc1F)[C@@H](C)CO2	1	-2	-13	nt	nt
O=C(c1ccncc1)N1CC(=O)N2[C@H](C1)[C@@H](c1ccc(/C=C/c3ccccc3)cc1)[C@@H]2CO	-1	nt	2	nt	nt
CO[C@@H]1CN(C)C(=O)c2ccc(NC(=O)C3CC3)cc2OC[C@@H](C)N(C(=O)c2ccccc2F)C[C@@H]1C	1	nt	7	nt	nt
CCCCCCCCC/C(=N\O)c1ccccn1	nt	-4	nt	111*	0
Cc1nc2ncccn2c1-c1csc(Nc2ccccc2)n1	0	58*	-1	23	3
CC(C)[C@@H](C)NC(=O)N(C)C[C@H]1OCc2ccccc2-c2ccccc2C(=O)N([C@@H](C)CO)C[C@H]1C	-1	-10	-2	nt	nt
Cc1nc2ncccn2c1-c1csc(Nc2ccc(S(N)(=O)=O)cc2)n1	-6	9	nt	4	6
Cc1cc(C)c2c(c1)NC(C(=O)O)C1CC=CC21 (centres undefined)	64*	13	18*	11	31
COc1ccc(/C=C/C(=O)Nc2cc(F)ccc2C)cc1S(=O)(=O)N1CCOCC1	nt	1	18*	nt	-3
O=c1c2ccccc2nc2c3ccccc3c(NCc3ccccn3)nn12	1	12	112*	8	-1
O=C(NNc1ccccc1[N+](=O)[O-])Nc1ccc(Cl)c(Cl)c1	17	-3	16*	-5	1
O=C(C1CC1)N1C[C@H]2[C@@H](c3ccccc31)[C@H](CO)N2Cc1ccccc1Cl	-1	3	5	nt	nt
COc1cc(/C=C2\C(=N)N3N=C(S(C)(=O)=O)SC3=NC2=O)cc(OC)c1OCCOc1ccc(C)cc1	31	4	20*	-17	39
COc1cc(-c2nnc(NC(=O)CS(=O)(=O)c3ccc(F)cc3)o2)cc(OC)c1OC	-4	54*	0	-5	-1
CC(C)OCC(O)CN1CCC(Cc2ccccc2)CC1 (centres undefined)	-2	8	1	-55	1
SMILES	CASP6 VEID inh	ARNT TACC3 PPI	SIRT5 block	PfHsp90 yeast 2	NSD2 inh
CCS(=O)(=O)C1=NN2C(=N)/C(=C\c3ccc(OS(=O)(=O)c4ccccc4)c(OC)c3)C(=O)N=C2S1	nt	nt	nt	nt	22
C[C@H](CO)N1C[C@H](C)[C@@H](CN(C)C(=O)NC2CCCCC2)OCCCC[C@H](C)Oc2ccc(NC(=O)C3CCCCC3)cc2C1=O	-1	-2	16*	nt	nt
O=C(Cc1ccncc1)N1C[C@@H]2N[C@H](C1)C2c1ccc(-c2ccncc2)cc1 (some centres undefined)	0	nt	1	nt	nt
O=C(O)c1ccccc1-c1ccc(/C=c2\sc3nc4cc(Br)cnc4n3c2=O)o1	nt	50*	nt	-37	nt
O=S(=O)(c1ccccc1)c1nc(-c2ccco2)oc1NCc1ccco1	nt	-1	nt	-43	nt
O=C(C1CCCCC1)N1CC[C@@H]2[C@H]1c1cc(Br)ccc1N[C@@H]2CO	0	1	5	nt	nt
CCC(=O)N1C[C@H](C)[C@@H](OC)CN(C)C(=O)c2cc(NC(=O)NC(C)C)ccc2OC[C@@H]1C	1	-1	2	nt	nt
C[C@@H]1CN([C@@H](C)CO)C(=O)c2cc(-c3cccnc3)cnc2O[C@H]1CN(C)C(=O)Nc1ccc2c(c1)OCO2	-3	0	32*	nt	nt
CCCNC(=O)[C@H]1[C@H](CO)[C@H]2Cn3c(ccc(C4=CCCC4)c3=O)[C@@H]1N2C(=O)CC1CC1	-1	3	-22	nt	nt
O=C(O)c1cc(S(=O)(=O)N2CCN(S(=O)(=O)c3ccc4ccccc4c3)CC2)ccc1Br	40*	-6	6	7	6
CC[C@H](C)/C=C/C1=CC2=C(Cl)C(=O)[C@@]3(C)OC(=O)C(C(=O)[C@H](C)[C@@H](C)O)=C3C2=CO1	nt	6	nt	104*	nt
Cc1ccc[n+](-c2[nH]c(=O)sc2/C=N/NC(=O)c2ccccc2[O-])c1	35*	-8	4	-11	-1
O=C(CCN1CCCCC1)N[C@@H]1CC[C@@H](CCNS(=O)(=O)c2ccc(F)cc2)O[C@H]1CO	0	-6	-2	nt	nt
CCCCCCCCCCCCCCCC[N+](C)(C)CCl	-146	-3	nt	105*	nt
C[C@@H]1CCCCO[C@@H](CN(C)S(=O)(=O)c2cccs2)[C@H](C)CN([C@H](C)CO)C(=O)c2cc(NC(=O)Nc3ccc(F)cc3)ccc2O1	0	-2	17*	nt	nt
C[C@@H]1CCCCO[C@H](CN(C)Cc2ccccc2)[C@H](C)CN([C@@H](C)CO)C(=O)c2cc(NC(=O)C3CCCCC3)ccc2O1	-4	7	2	nt	nt
CCOC(=O)C1=NOC(COc2ccccc2C=O)C1 (centres undefined)	-4	-3	23*	-2	2
O=C1COc2ccc(S(=O)(=O)CCC(=O)N3CCN(c4ccccc4)CC3)cc2N1	1	-1	-1	19	-1
c1cncc(-c2noc(C34CC5CC(CC(C5)C3)C4)n2)c1	nt	-11	nt	-25	-9
O=C(C[C@H]1C[C@H]2c3cc(NC(=O)Nc4ccccc4F)ccc3O[C@H]2[C@H](CO)O1)NC1CCCC1	4	-19	-3	nt	nt
O=C(Nc1nnc(C2=COCCO2)o1)c1cccc(Br)c1	3	nt	0	-4	1
C[C@@]12C(=O)Nc3ccc(F)cc3C(=O)N1[C@H]1c3ccccc3OC[C@@H]1[C@@H]2c1ccccc1	nt	-7	nt	+	nt
